# PubChem BioAssay (Tox21)
# Values joined by “and” are separate entries in the source; they are usually repeats but may differ in a detail not shown here. Equal values may be shown once. Records with an inconclusive call do not appear. Where a call stands in place of a potency, no number is given. Some structures have more than one record in an assay (separate samples or runs), and their calls can disagree. Active and inactive are the calls of the source. Unless noted, calls follow the shape of the dose curve; as a rule, active = well fitted curve in the direction sought with a large enough effect in the repeat runs; inconclusive = weak or mixed curves; inactive = no such curve, though single readings can be large; an effect the other way counts as inactive or inconclusive.
# Experiments:
# [1] = qHTS assay to identify small molecule antagonists of the thyroid receptor (TR) signaling pathway - cell viability counter screen (AID 743064); also: nearly all actives have a fitted effect of over 50% in size; also: potency is read from the fitted curve at half-maximal effect
# Summary of the method: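 Fluorescence from CellTiter-Fluor, added after 23.5 h exposure at 37 °C, reported viability of GH3.TRE-Luc cells co-treated with compound and 1 nM T3. Measured in the same wells as the luciferase TR readout.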
# [2] = qHTS assay to identify small molecule antagonists of the thyroid receptor (TR) signaling pathway (AID 743065); also: series mostly up to about 70 µM; nearly all actives have a fitted effect of over 55% in size
# Summary of the method: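 Antagonism measured as loss of luciferase signal in GH3 cells stably carrying a TRE-luciferase reporter, co-treated with compound and T3 (1 nM final) for 23.5 h at 37 C. Viability was read in the same well by CellTiter-Fluor.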
# [3] = tested on: thyroid hormone receptor (rat, GH3 cells); assay: qHTS assay to identify small molecule agonists of the thyroid receptor (TR) signaling pathway (AID 743066; calls by dose curve)
# [4] = target: Estrogen receptor (Homo sapiens) (UniProt P03372); assay: qHTS assay to identify small molecule antagonists of the estrogen receptor alpha (ER-alpha) signaling pathway (AID 743069; active = well fitted curve in the direction sought with a large enough effect in the signal ratio in the repeat runs, not every such curve was filed as active; the % refers to the signal ratio)
# Sequence of Estrogen receptor (Homo sapiens) (P03372 whole entry, looked up): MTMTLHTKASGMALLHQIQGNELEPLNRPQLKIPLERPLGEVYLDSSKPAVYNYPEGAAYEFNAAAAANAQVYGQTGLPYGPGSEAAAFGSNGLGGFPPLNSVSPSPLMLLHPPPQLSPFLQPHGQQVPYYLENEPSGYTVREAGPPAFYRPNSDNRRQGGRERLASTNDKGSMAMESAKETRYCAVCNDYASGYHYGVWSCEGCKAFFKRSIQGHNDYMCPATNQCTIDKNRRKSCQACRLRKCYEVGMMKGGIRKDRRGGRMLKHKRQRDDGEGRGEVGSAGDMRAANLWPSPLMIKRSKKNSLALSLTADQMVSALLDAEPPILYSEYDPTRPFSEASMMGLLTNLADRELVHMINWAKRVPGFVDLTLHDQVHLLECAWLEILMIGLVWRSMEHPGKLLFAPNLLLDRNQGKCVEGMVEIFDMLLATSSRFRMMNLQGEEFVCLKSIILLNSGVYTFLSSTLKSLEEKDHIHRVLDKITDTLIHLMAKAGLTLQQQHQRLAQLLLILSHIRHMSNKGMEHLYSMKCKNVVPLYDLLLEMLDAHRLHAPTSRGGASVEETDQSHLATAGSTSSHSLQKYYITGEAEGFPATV
# Summary of the method: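 Fluorescence intensity from a beta-lactamase FRET substrate served as the read-out. Cells: HEK293 with stably integrated ER-alpha-UAS-bla reporter. Agonist 17beta-estradiol was co-added with compounds; incubation 18 hr at 37C, substrate 2 hr at room temperature.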
# [5] = qHTS assay to identify small molecule antagonists of the estrogen receptor alpha (ER-alpha) signaling pathway - cell viability counter screen (AID 743074; calls by dose curve; also: nearly all actives have a fitted effect of over 45% in size)
# [6] = target: Estrogen receptor (Homo sapiens) (UniProt P03372); assay: qHTS assay to identify small molecule agonists of the estrogen receptor alpha (ER-alpha) signaling pathway (AID 743075; calls by dose curve)
# [7] = target: Estrogen receptor (Homo sapiens) (UniProt P03372); assay: qHTS assay to identify small molecule agonists of the estrogen receptor alpha (ER-alpha) signaling pathway using the BG1 cell line (AID 743079); also: nearly all actives have a fitted effect of over 20% in size; also: potency is read from the fitted curve at half-maximal effect
# [8] = qHTS assay to identify small molecule antagonists of the estrogen receptor alpha (ER-alpha) signaling pathway using the BG1 cell line (AID 743080; calls by dose curve;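 also: BG1 cells stimulated with 17beta-estradiol alongside compound; series mostly up to about 70 µM; nearly all actives have a fitted effect of over 25% in size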)
# Summary of the method: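 After 5 days in phenol-red-free 10% charcoal-stripped FBS medium, BG1-Luc-4E2 cells were seeded, left 24 h at 37 C, co-treated with compounds and 17beta-estradiol for 21.5 h, then assayed for viability and luciferase.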
# [9] = qHTS assay to identify small molecule antagonists of the estrogen receptor alpha (ER-alpha) signaling pathway using the BG1 cell line - cell viability counter screen (AID 743081);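 also: compound given together with 17beta-estradiol as the ER stimulus; nearly all actives have a fitted effect of over 45% in size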; also: potency is read from the fitted curve at half-maximal effect
# [10] = qHTS assay to identify aromatase inhibitors - cell viability counter screen (AID 743084);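 also: cells stimulated with testosterone during compound exposure; nearly all actives have a fitted effect of over 55% in size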; also: potency is read from the fitted curve at half-maximal effect
# [11] = qHTS assay to identify small molecule that activate the aryl hydrocarbon receptor (AhR) signaling pathway - cell viability counter screen (AID 743086); also: nearly all actives have a fitted effect of over 45% in size; also: potency is read from the fitted curve at half-maximal effect
# Summary of the method: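 Cytotoxicity counter screen: CellTiter-Fluor signal (30 min, 37 C) in 4000 HepG2 cells/well carrying the DRE-luciferase reporter, following 24 h compound exposure at 37 C.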
# [12] = target: Peroxisome proliferator-activated receptor gamma (Homo sapiens) (UniProt P37231); assay: qHTS assay to identify small molecule agonists of the peroxisome proliferator-activated receptor gamma (PPARg) signaling pathway (AID 743094; active = well fitted activation curve with a large enough effect in the signal ratio in the repeat runs, not every such curve was filed as active; the % refers to the signal ratio)
# Sequence of Peroxisome proliferator-activated receptor gamma (Homo sapiens) (P37231 whole entry, looked up): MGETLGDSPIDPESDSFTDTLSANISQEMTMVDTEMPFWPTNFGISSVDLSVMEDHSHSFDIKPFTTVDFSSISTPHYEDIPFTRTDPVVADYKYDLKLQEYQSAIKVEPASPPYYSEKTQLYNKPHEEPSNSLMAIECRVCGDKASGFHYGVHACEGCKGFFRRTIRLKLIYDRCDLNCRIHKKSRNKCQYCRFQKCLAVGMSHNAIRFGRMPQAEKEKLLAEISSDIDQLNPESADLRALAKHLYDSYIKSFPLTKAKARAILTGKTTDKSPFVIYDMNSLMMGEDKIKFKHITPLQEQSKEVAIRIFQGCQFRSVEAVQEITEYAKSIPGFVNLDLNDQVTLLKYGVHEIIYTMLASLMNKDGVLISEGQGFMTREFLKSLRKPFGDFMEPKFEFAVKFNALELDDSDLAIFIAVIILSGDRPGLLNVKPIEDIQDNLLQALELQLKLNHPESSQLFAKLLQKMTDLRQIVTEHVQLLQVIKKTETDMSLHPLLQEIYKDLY
# Summary of the method: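 Agonism was assessed in a beta-lactamase reporter system, HEK293H cells with a stably integrated UAS-bla construct under PPARg control; the 17 h treatment at 37C preceded a 1 h room-temperature FRET substrate read.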
# [13] = qHTS assay to identify small molecule antagonists of the peroxisome proliferator-activated receptor gamma (PPARg) signaling pathway - cell viability counter screen (AID 743194); also: nearly all actives have a fitted effect of over 55% in size
# Summary of the method: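 Viability was measured as CellTiter-Glo luminescence in GeneBLAzer PPARg UAS-bla HEK293H cells. These cells had been exposed 17 h at 37 C to compounds together with rosiglitazone at 50 nM final, with the beta-lactamase readout taken in the same wells.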
# [14] = qHTS assay for small molecule agonists of the antioxidant response element (ARE) signaling pathway (AID 743202; active = well fitted activation curve with a large enough effect in the signal ratio in the repeat runs, not every such curve was filed as active; the % refers to the signal ratio)
# Summary of the method: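 Beta-lactamase reporter activity, read as fluorescence intensity, reflects ARE/Nrf2 pathway induction in HepG2 cells after 16 h compound exposure at 37 C; substrate loading was 2 h at room temperature.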
# [15] = qHTS assay for small molecule agonists of the antioxidant response element (ARE) signaling pathway - cell viability counter screen (AID 743203; calls by dose curve; also: nearly all actives have a fitted effect of over 55% in size)
# Summary of the method: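 ATP content via CellTiter-Glo luminescence served as the viability measure. Cells: ARE-bla HepG2, 2,000 per well. Exposure: 16 hrs, 37C/5% CO2.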
# [16] = qHTS assay for small molecule activators of the heat shock response signaling pathway - cell viability counter screen (AID 743209); also: nearly all actives have a fitted effect of over 50% in size
# Summary of the method: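 Compounds dissolved in DMSO were added to overnight-plated HSE-bla HeLa cells and left 5 h at 37 C. Cell viability was quantified by luminescence using CellTiter-Glo.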
# [17] = target: Aromatase (Homo sapiens) (UniProt P11511); assay: qHTS assay to identify aromatase inhibitors (AID 743083)
# Sequence of Aromatase (Homo sapiens) (P11511 whole entry, looked up): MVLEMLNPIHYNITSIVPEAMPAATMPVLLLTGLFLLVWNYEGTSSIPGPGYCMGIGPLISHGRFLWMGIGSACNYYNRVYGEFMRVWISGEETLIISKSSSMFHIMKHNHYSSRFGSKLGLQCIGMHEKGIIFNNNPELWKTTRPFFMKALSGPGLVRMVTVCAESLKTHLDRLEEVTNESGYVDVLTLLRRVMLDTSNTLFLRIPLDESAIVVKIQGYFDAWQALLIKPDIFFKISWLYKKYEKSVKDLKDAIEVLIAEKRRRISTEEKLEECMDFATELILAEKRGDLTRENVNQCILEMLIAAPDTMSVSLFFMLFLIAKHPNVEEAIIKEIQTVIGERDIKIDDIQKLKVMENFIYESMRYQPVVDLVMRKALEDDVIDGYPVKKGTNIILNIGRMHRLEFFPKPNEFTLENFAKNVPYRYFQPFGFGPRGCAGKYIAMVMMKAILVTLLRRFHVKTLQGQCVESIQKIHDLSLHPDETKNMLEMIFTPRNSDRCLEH
# [18] = target: Aryl hydrocarbon receptor (Homo sapiens) (UniProt P35869); assay: qHTS assay to identify small molecule that activate the aryl hydrocarbon receptor (AhR) signaling pathway (AID 743085);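 also: HG2L7.5c1 human HepG2 liver cells with stably integrated DRE-driven firefly reporter; series mostly up to about 70 µM; nearly all actives have a fitted effect of over 15% in size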
# Sequence of Aryl hydrocarbon receptor (Homo sapiens) (P35869 whole entry, looked up): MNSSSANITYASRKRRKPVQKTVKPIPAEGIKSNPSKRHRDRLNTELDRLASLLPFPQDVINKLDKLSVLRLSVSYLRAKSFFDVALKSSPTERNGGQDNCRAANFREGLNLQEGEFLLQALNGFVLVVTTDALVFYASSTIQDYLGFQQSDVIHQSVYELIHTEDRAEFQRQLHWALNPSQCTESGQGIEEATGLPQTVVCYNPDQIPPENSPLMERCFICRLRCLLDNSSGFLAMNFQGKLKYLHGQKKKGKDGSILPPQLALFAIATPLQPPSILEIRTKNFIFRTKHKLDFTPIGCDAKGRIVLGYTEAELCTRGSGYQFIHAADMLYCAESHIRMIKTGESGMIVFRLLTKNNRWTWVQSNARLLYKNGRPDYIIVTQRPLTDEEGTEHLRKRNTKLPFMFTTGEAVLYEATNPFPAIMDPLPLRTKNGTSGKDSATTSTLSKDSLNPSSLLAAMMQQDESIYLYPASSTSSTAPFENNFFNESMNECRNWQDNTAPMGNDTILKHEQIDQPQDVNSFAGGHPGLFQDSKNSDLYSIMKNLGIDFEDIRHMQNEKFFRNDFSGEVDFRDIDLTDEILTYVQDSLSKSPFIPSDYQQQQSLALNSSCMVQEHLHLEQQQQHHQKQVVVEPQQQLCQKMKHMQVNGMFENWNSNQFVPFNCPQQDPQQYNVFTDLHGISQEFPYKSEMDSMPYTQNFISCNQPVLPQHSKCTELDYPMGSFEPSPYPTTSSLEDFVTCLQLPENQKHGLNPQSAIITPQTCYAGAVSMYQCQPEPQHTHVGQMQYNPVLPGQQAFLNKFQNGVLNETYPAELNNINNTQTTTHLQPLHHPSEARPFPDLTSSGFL
# Summary of the method: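 Cell line HG2L7.5c1 (human hepatoma, 20× DRE-luc). Plated, 5 h 37C, compound/DMSO added, 24 h 37C. CellTiter-Fluor 30 min 37C → fluorescence; then ONE-Glo 30 min RT → luminescence.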
# [19] = target: Peroxisome proliferator-activated receptor gamma (Homo sapiens) (UniProt P37231); assay: qHTS assay to identify small molecule antagonists of the peroxisome proliferator-activated receptor gamma (PPARg) signaling pathway (AID 743191; calls by dose curve; also: series mostly up to about 63 µM; nearly all actives have a fitted effect of over 30% in size)
# Summary of the method: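 Beta-lactamase reporter under UAS control in HEK293H PPARg-bla cells; compound treatment 17 h at 37C. Read-out: fluorescence intensity after 1 h room-temperature incubation with LiveBLAzer B/G FRET substrate.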
# [20] = qHTS assay for small molecule activators of the heat shock response signaling pathway (AID 743210; active = well fitted activation curve with a large enough effect in the signal ratio in the repeat runs, with a control signal flat, not every such curve was filed as active; the % refers to the signal ratio;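 also: HeLa cells with beta-lactamase reporter driven by heat shock elements; series mostly up to about 63 µM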)
# Summary of the method: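 Fluorescence from a cleaved B/G FRET substrate (2.5 h, room temp) reports HSE-driven beta-lactamase in HeLa cells treated 5 h at 37 C with DMSO-dissolved compounds.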
Compound,Potency [1],Potency [2],Potency [3],Potency [4],Potency [5],Potency [6],Potency [7],Potency [8],Potency [9],Potency [10],Potency [11],outcome [12],outcome [13],Potency [14],outcome [15],outcome [16],Potency [17],Potency [18],outcome [19],outcome [20]
NS(=O)(=O)c1cc(C(=O)O)c(NCc2ccco2)cc1Cl,inactive,inactive,inactive,inactive,inactive,inactive,15 µM (active),inactive,inactive,inactive,inactive,inactive,inactive,inactive,inactive,inactive,,,,
CCCCC(CC)COC(=O)/C=C/c1ccc(OC)cc1 (configuration not stated),inactive,inactive,inactive,inactive,inactive,inactive,inactive,inactive,inactive,inactive,inactive,inactive,inactive,inactive,inactive,inactive,inactive,inactive,inactive,
CC(C)(Oc1ccc(C2CC2(Cl)Cl)cc1)C(=O)O (configuration not stated),inactive,inactive,inactive,inactive,inactive,inactive,inactive,inactive,inactive,inactive,inactive,,inactive,inactive,inactive,inactive,inactive,inactive,inactive,
CCCC(CCC)C(=O)O,inactive,inactive,inactive,inactive,inactive,inactive,inactive,inactive,inactive,inactive,inactive,inactive,inactive,inactive,inactive,inactive,inactive,inactive,inactive,inactive
CCCNC(=O)NS(=O)(=O)c1ccc(Cl)cc1,inactive,inactive,inactive,inactive,inactive,inactive,inactive,inactive,inactive,inactive,inactive,inactive,inactive,inactive,inactive,inactive,inactive,inactive,inactive,
NC(=O)c1ccccc1O,inactive,inactive,inactive,inactive,inactive,inactive,inactive,inactive,inactive,inactive,inactive,inactive,inactive,inactive,inactive,inactive,inactive,inactive,inactive,
O=C(O)CCC(=O)O,inactive,inactive,inactive,inactive,inactive,inactive,inactive,inactive,inactive,inactive,inactive,inactive,inactive,inactive,inactive,inactive,inactive,inactive,inactive,
Cn1cc[nH]c1=S,inactive,inactive,inactive,inactive,inactive,inactive,inactive,inactive,inactive,inactive,inactive,inactive,inactive,inactive,inactive,inactive,inactive,,inactive,inactive
OC(Cn1cncn1)(Cn1cncn1)c1ccc(F)cc1F,inactive,inactive,inactive,inactive,inactive,inactive,inactive,inactive,inactive,inactive,inactive,inactive,inactive,inactive,inactive,inactive,,,inactive,
O=C(O)CS,inactive and 61.6 µM (active),inactive,inactive,inactive,inactive,inactive,inactive,inactive,inactive,inactive,inactive,inactive,inactive,inactive,inactive,inactive,inactive,inactive,inactive,
CC1(C)[C@@H]2CC[C@@]1(C)C(=O)C2,inactive,inactive,inactive,inactive,inactive,inactive,inactive,inactive,inactive,inactive,inactive,,inactive,inactive,inactive,inactive,inactive,inactive,,
O=C(O)c1[nH]n(-c2ccc(S(=O)(=O)O)cc2)c(=O)c1N=Nc1ccc(S(=O)(=O)O)cc1,54.6 µM (active) and 50.9 µM (active),inactive,inactive,inactive,inactive,inactive,inactive,inactive,inactive and 54.6 µM (active) and 64.1 µM (active),30.7 µM (active) and 57.1 µM (active),30.7 µM (active) and 22.7 µM (active),inactive,inactive,inactive,inactive,inactive,inactive,inactive,inactive,inactive
Cc1ccc(S(=O)(=O)NC(=O)NN2CCCCCC2)cc1,inactive,inactive,inactive,inactive,inactive,inactive,inactive and 30.6 µM (active),inactive,inactive,inactive,inactive,inactive,inactive,inactive,inactive,inactive,inactive,inactive,inactive,inactive
